Values joined by “and” are separate entries in the source; they are usually repeats but may differ in a detail not shown here. Identical values can stand only once. Hit rate of the full screen: of about 5,500 compounds, about 2,000 (36%) were called active. About 18% were inconclusive and are not listed. No stated cut-off is given here; in the data, active means normalized growth mostly below about 0.91 (no sharp cut-off); inconclusive means no clear call, values can overlap the other calls; inactive means mostly above about 0.92. This is one part of the list.
Experiment: chemical genetic growth profiling, strain panel (AID 1159580);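 further: tested at 20 µM; growth read once vehicle control cultures reached saturation at 30 °C; 1 = growth at the plate median or of vehicle wells; lower values mean less growth of the strain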
Conditions: S. cerevisiae deletion strains, growth OD

Measured: normalized growth

CC(=O)Nc1ccccc1
inactive: locus YAL021C, strain ccr4, hits give low values 0.971 | locus YAL026C, strain drs2, hits give low values 0.977 | locus YAL030W, strain snc1, hits give low values 0.972 | locus YBL061C, strain skt5, hits give low values 0.962 | locus YBR009C, strain hhf1, hits give low values 0.977 | locus YBR021W, strain FUR4, hits give low values 1.02 | locus YBR023C, strain chs3, hits give low values 0.961 | locus YBR171W, strain sec66, hits give low values 0.965 | locus YBR229C, strain ROT2, hits give low values 0.957 | locus YBR231C, strain swc5, hits give low values 0.963 | locus YBR279W, strain paf1, hits give low values 0.981 | locus YCL011C, strain gbp2, hits give low values 0.962 | locus YCL016C, strain dcc1, hits give low values 0.966 | locus YCL029C, strain bik1, hits give low values 0.983 | locus YCL061C, strain MRC1, hits give low values 0.987 | locus YCL069W, strain vba3, hits give low values 0.962 | locus YCR088W, strain abp1, hits give low values 0.976 | locus YDL005C, strain med2, hits give low values 0.98 | locus YDL035C, strain GPR1, hits give low values 0.987 | locus YDL040C, strain nat1, hits give low values 0.97 | locus YDL074C, strain BRE1, hits give low values 0.963 | locus YDL101C, strain DUN1, hits give low values 0.98 | locus YDL134C, strain PPH21, hits give low values 1.02 | locus YDL185W, strain tfp1, hits give low values 0.986 | locus YDL192W, strain arf1, hits give low values 0.985 | locus YDR001C, strain nth1, hits give low values 0.974 | locus YDR069C, strain doa4, hits give low values 0.959 | locus YDR101C, strain arx1, hits give low values 0.982 | locus YDR137W, strain rgp1, hits give low values 1.01 | locus YDR150W, strain NUM1, hits give low values 0.983 | locus YDR159W, strain sac3, hits give low values 0.977 | locus YDR162C, strain NBP2, hits give low values 0.995 | locus YDR195W, strain ref2 0.935 | locus YDR297W, strain sur2, hits give low values 0.975 | locus YDR318W, strain mcm21, hits give low values 0.999 | locus YDR334W, strain swr1, hits give low values 0.956 | locus YDR335W, strain msn5, hits give low values 0.982 | locus YDR388W, hits give low values 0.986 | locus YDR392W, strain spt3, hits give low values 0.993 | locus YDR502C, strain sam2, hits give low values 0.989 | locus YEL003W, strain gim4, hits give low values 0.973 | locus YEL037C, strain rad23, hits give low values 0.972 | locus YEL061C, strain CIN8 (second series), hits give low values 0.962 | locus YEL061C, strain CIN8, hits give low values 0.975 | locus YER015W, strain faa2, hits give low values 0.977 | locus YER016W, strain bim1, hits give low values 0.973 | locus YER110C, hits give low values 0.977 | locus YER111C, strain swi4, hits give low values 0.972 | locus YER155C, strain BEM2 (second series), hits give low values 0.981 | locus YER155C, strain BEM2, hits give low values 0.999 | locus YER167W, strain BCK2, hits give low values 0.999 | locus YFR010W, strain ubp6, hits give low values 0.96 | locus YGL078C, strain dbp3, hits give low values 0.99 | locus YGL086W, strain mad1, hits give low values 0.981 | locus YGL167C, strain pmr1, hits give low values 0.947 | locus YGL173C, strain kem1, hits give low values 0.967 | locus YGL227W, strain vid30, hits give low values 0.966 | locus YGL240W, strain doc1, hits give low values 0.965 | locus YGL248W, strain PDE1, hits give low values 0.976 | locus YGL253W, strain hxk2, hits give low values 0.982 | locus YGR135W, strain pre9, hits give low values 1 | locus YGR229C, strain SMI1, hits give low values 0.973 | locus YGR252W, strain gcn5, hits give low values 0.968 | locus YHR013C, strain ard1, hits give low values 0.942 | locus YHR027C, strain rpn1, hits give low values 0.973 | locus YHR030C, strain SLT2, hits give low values 0.991 and 0.975 | locus YHR079C, strain IRE1 (second series), hits give low values 0.99 | locus YHR079C, strain IRE1, hits give low values 0.969 | locus YHR094C, strain hxt1, hits give low values 0.988 | locus YHR129C, strain ARP1, hits give low values 0.993 | locus YHR142W, strain chs7, hits give low values 0.963 | locus YHR200W, strain rpn10, hits give low values 0.986 | locus YIL066C, strain RNR3, hits give low values 0.968 | locus YIL073C, strain SPO22, hits give low values 1.03 | locus YIL125W, strain kgd1, hits give low values 0.983 | locus YIR030C, strain dcg1, hits give low values 0.988 | locus YJL092W, strain hpr5, hits give low values 0.977 | locus YJL095W, strain BCK1 (second series), hits give low values 0.966 | locus YJL095W, strain BCK1, hits give low values 0.98 and 0.984 | locus YJL115W, strain asf1, hits give low values 0.951 | locus YJL129C, strain trk1, hits give low values 0.981 | locus YJL134W, strain LCB3, hits give low values 0.992 | locus YJL154C, strain vps35, hits give low values 0.975 | locus YJL164C, strain tpk1, hits give low values 0.963 | locus YJL166W, strain qcr8, hits give low values 0.976 | locus YJL168C, strain set2, hits give low values 0.978 | locus YJL187C, strain SWE1 (second series), hits give low values 0.965 | locus YJL187C, strain SWE1, hits give low values 0.972 | locus YJR043C, strain POL32, hits give low values 0.968

Source: PubChem BioAssay AID1159580 (chemical genetic matrix, 2015)
